According to PubChem BioAssay (NCATS):
Inconclusive results are not listed. Values without a mark were called inactive. The call rests on the fitted dose curve; in most records, active means well fitted cell-killing curve with a large enough effect; inconclusive means small, poorly fitted or top-dose-only effect; inactive means flat fitted curve, though single readings scatter.

Experiment: Cell Viability - LYMP2-012 (AID 982);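 further: cellular ATP by luciferase luminescence where a drop means cytotoxicity; cells exposed to compound for one day before reading; 0% = DMSO only and full loss = 92 µM tetraoctylammonium bromide; nearly all actives have a fitted effect of over 55% in size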
Conditions: LYMP2-012 lymphoblastoid cell viability qHTS; series mostly up to 92.2 µM; activity change, negative = cytotoxicity: at the top concentration
Source text: NIH Chemical Genomics Center [NCGC]
NIH Molecular Libraries Screening Centers Network [MLSCN]
National Institutes of Environmental Health Sciences [NIEHS]
National Toxicology Program [NTP]
We have developed a 1536-well cell-based assay for quantitative high throughput screening (qHTS) against a number of cell lines to determine in vitro cytotoxicity of small molecules. This particular assay uses a human lymphoblastoid cell line (LYMP2-012) purchased from Coriell Institute for Medical Research.
NCGC Assay Protocol Summary:
The CellTiter-Glo luminescent cell viability assay (Promega) is a homogeneous method to measure the number of viable cells in culture. The end point readout of this assay is based on quantitation of intracellular ATP, an indicator of metabolic activity, using the luciferase reaction. Luciferase catalyzes the oxidation of beetle Luciferin to oxyluciferin and light in the presence of ATP. The luminescent signal is proportional to amount of ATP present.
Using the CellTiter-Glo luminescent cell viability assay, the amount of cellular ATP was measured in the lymphoblastoid cell line with complete culture medium following compound treatment for 24 hours. The assay was performed in opaque white Kalypsys 1536-well plates. In the screen, tetraoctylammonium bromide was used as positive control. Library compounds were measured for their ability to cause acute toxicity in the cell line, as reflected by a decrease in intracellular ATP levels, in a concentration-dependent manner. […] AC50 values were determined from concentration-response data modeled with the standard Hill equation.
qHTS protocol for CellTiter Glo lymphoblastoid cellular assay
[Step] [Parameter] [Value] [Description]
1. Reagent; 5 uL; 2500 lymphoblastoid cells/well
2. Time; 5 hr; 37 C incubation
4. Controls; 23 nL; Tetraoctylammonium bromide 6.4pM to 92 uM
5. Time; 24 hr; 37 C incubation
6. Reagent; 5 uL; CellTiter Glo reagent
7. Time; 30 min; Room Temperature
8. Detection; Luminescence; Viewlux plate reader
Keywords: cell viability, cytotoxicity, lymphoblastoid cell line, luminescence, NTPHTS, NTPHTS_NCGC, NIEHS, DSSTox, MLSMR, MLSCN, NIH Roadmap, qHTS, NCGC

Row | Compound | activity change, negative = cytotoxicity [%]
1 | CC(C)(Cl)Cl | -5.99
2 | COC(C)(C)C | 3.93
3 | CCCCCCCCCCCCCl | 7.24
4 | COC(=O)Nc1cccc(OC(=O)Nc2cccc(C)c2)c1 | -2.51
5 | O=[N+]([O-])CCO | 1.37
6 | CC(C)(Cl)[N+](=O)[O-] | -0.937
7 | O=Cc1ccc(Cl)cc1Cl | 6.16
8 | O=C(Cl)OCc1ccccc1 | -1.62
9 | COc1ccccc1N | -15.5
10 | CCOP(=S)(OCC)SCCSCC | 9.03
11 | O=[N+]([O-])c1ccccc1-c1ccccc1 | -4.54
12 | C=CC(=O)OC | 14.1
13 | Nc1ccc(Cl)c(Cl)c1 | -0.338
14 | Nc1ccc(-c2ccc(N)c(Cl)c2)cc1Cl | -25.7
15 | Cc1ccc(N)cc1N | -10.7
16 | Brc1ccc(Oc2ccc(Br)cc2Br)c(Br)c1 | -5.3
17 | CCC(Cl)[N+](=O)[O-] (stereo not given) | 2.17
18 | CC(C)(OOC(C)(C)c1ccccc1)c1ccccc1 | -4.85
19 | NNC(N)=S | -16.7
20 | Cc1cccc(C)c1N | -2.02

Row | Compound | activity change, negative = cytotoxicity [%]
21 | CC(C)(C)c1ccccc1O | -20.5
22 | CCOC(=O)CBr | -25.1
23 | [N-]=[N+]=[N-] | -0.118
24 | C=CCCl | 3.54
25 | CC(Cl)(Cl)Cl | 5.61
26 | CCOC(=O)CC(SP(=O)(OC)OC)C(=O)OCC (stereo not given) | -11.9
27 | Oc1cccc(Cl)c1 | -0.852
28 | C/C=C/C=O | -7.16
29 | O=S(=O)(O)F | -15.8
30 | CC(C)[C@]12CC(=O)[C@H](C)[C@H]1C2 | 0.408
31 | ClCCBr | -20.5
32 | Nc1ccc([N+](=O)[O-])cc1[N+](=O)[O-] | 10.3
33 | ClCc1ccccc1 | -3.03
34 | Nc1cc(Cl)ccc1Cl | -6.78
35 | CCCCC(=O)Cl | 1.21
36 | c1ccoc1 | 0.713
37 | OCCOCCO | -12.2
38 | Nc1cc(Cl)ccc1O | -25.9
39 | CCN(N=O)C(N)=O | -1.85
40 | CN=C=O | -2.73
